# Assay results: PubChem BioAssay AID463173 (ICCB-Longwood Screening Facility, Harvard Medical School, 2010)
# About 4,300 (8.3%) of roughly 52,000 compounds were called active. Rule as the data show it: active = survival mostly below about 52% (no sharp cut-off); inactive = mostly above about 56%. What follows is part of a selection rich in actives, with near analogues and random picks from the rest.
# Test system: DeltatarO mutant
# Assay: growth inhibition of S. aureus wild type versus tarO mutant, primary screen, teichoic acid synthesis inhibitors, RN4220, OD600 (AID 463173)
# Conditions: OD600, 18 h, hits give low values, screened at 18.75 µg/mL (by protocol)
row,SMILES,survival
1,Cc1ccc(Nc2sc(C(=O)c3ccc(F)cc3)c(N)c2S(=O)(=O)c2ccc(C)cc2)cc1,116% (inactive)
2,Cc1ccc(Nc2nc3ccc(C)cc3nc2-n2nc(C)cc2C)c(C)c1,81% (inactive)
3,Cc1ccc(-c2nc(CS(=O)CC(=O)NCc3ccccc3Cl)c(C)o2)cc1 (stereo not given),54% (active)
4,CC1CCN(C(=O)C(C)Sc2nnc3c(n2)[nH]c2ccccc23)CC1 (stereo not given),102% (inactive)
5,CCOC(=O)CN1C(=O)c2cccnc2Oc2ccccc21,87% (inactive)
6,Cc1ccc(C)c(NC(=O)C(=O)NCC(c2cccnc2)N2CCN(c3ccc(F)cc3)CC2)c1 (stereo not given),15% (active)
7,Cc1ccc(Cn2cc(CCC(=O)NC3CCC(C)CC3)c3ccccc32)cc1 (stereo not given),74% (inactive)
8,COc1cc(NC(=O)N2CCC(CN3CCc4ccccc4C3)CC2)cc(OC)c1,70% (inactive)
9,Cc1ccc2nc(NC(=O)c3ccc(S(=O)(=O)N4CCCc5ccccc54)cc3)sc2c1,144% (inactive)
10,COc1ccc(-n2c(SCC(=O)NCc3ccc(C)cc3)nc3n[nH]c(C)c3c2=N)cc1,87% (inactive)
11,O=C(O)c1cc(NC2(c3ccccc3)C(=O)c3ccccc3C2=O)ccc1Cl,87% (inactive)
12,COc1cc(NS(=O)(=O)c2cc3[nH]c(=O)[nH]c3cc2C)cc(OC)c1OC,37% (active)
13,CCOc1ccc(NC(=O)CSc2ncc(S(=O)(=O)c3ccc(F)c(C)c3)c(=O)[nH]2)cc1,58% (inactive)
14,CCCCOc1cccc(C(=O)Nc2cc(NC(=O)c3ccco3)ccc2OC)c1,23% (active)
15,CC1=Nc2cc(C(=O)NC3CCCC3)ccc2Sc2ccc(Cl)cc21,77% (inactive)
16,CCOC(=O)c1c(NC(=O)c2cc3ccccc3c(=O)o2)sc2c1CCC(C)C2 (stereo not given),129% (inactive)
17,COc1ccccc1NC(=O)N1CC=C(c2c[nH]c3ccccc23)CC1,42% (active)
18,CCOC(=O)c1ccc(NC(=O)CCC(=O)N2Cc3ccccc3Oc3ncccc32)cc1,92% (inactive)
19,COc1ccccc1Nc1ncnc2scc(-c3ccc(F)cc3)c12,115% (inactive)
20,COc1ccc(Cn2ccnc2SCC(=O)Nc2nc3ccccc3s2)cc1,84% (inactive)
21,Cc1cc(-n2c(C)nc3ccccc3c2=O)ccc1NC(=O)c1ccc([N+](=O)[O-])cc1,83% (inactive)
22,COc1ccc(C)cc1NC(=O)C(=O)NCCc1csc2nc(-c3ccccc3F)nn12,72% (inactive)
23,CCn1c(C(=O)N2CCC(C(=O)NCCc3ccc(C)cc3)CC2)cc2sccc21,58% (inactive)

row,SMILES,survival
1,Cc1ccc(N2CC(NC(=O)c3ccc(Br)o3)CC2=O)cc1C (stereo not given),37% (active)
2,CCOc1nc(Nc2ccccc2)nc(OCC)n1,115% (inactive)
3,COc1ccccc1-c1ncnn1-c1sc2c(c1C#N)CCCCC2,-2% (active)
4,CN1C(C(=O)Nc2cccc(O)c2)=CC(c2ccco2)=NS1(=O)=O,88% (inactive)
5,CCc1ccc2oc(-c3ccc(N)cc3)nc2c1,34% (active)
6,COc1cccc(-n2c(-c3cccc(F)c3)nc3c(cnn3-c3ccc(C)cc3)c2=O)c1,76% (inactive)
7,Cn1ncc2nc(SCC(=O)Nc3ccc(Br)cc3F)n(Cc3ccccc3)c(=O)c21,29% (active)
8,O=C(Cn1c(=O)sc2ccccc21)Nc1ccc(O)cc1,70% (inactive)
9,CCOc1ccc(CCNC(=O)c2csc3c2CCCCC3)cc1,73% (inactive)
10,CCOC(=O)c1c(NC(=O)CS(=O)(=O)c2ccc(C)cc2)sc2c1CCC(C)C2 (stereo not given),102% (inactive)
11,Cc1ccc2occ(CC(=O)N(Cc3ccc(N(C)C)cc3)C3CCS(=O)(=O)C3)c2c1 (stereo not given),74% (inactive)
12,CN(C)c1cccc(C(=O)Nc2nc3ccc(S(=O)(=O)N4CCCC4)cc3s2)c1,135% (inactive)
13,CC1CCc2c(nc3ncnn3c2NCCN(C)C)C1 (stereo not given),88% (inactive)
14,O=C(CSc1nnnn1Cc1ccccc1)NCCc1ccccc1,89% (inactive)
15,Cc1cn(C)c(CC(=O)Nc2cccc(Cl)c2C)c1C(=O)O,99% (inactive)
16,Cc1cccc(NC(=O)CCN2CCC(C)CC2)c1,91% (inactive)
17,CSc1ncc2c(n1)-c1ccccc1N(Cc1ccc(Cl)cc1)S2(=O)=O,98% (inactive)
18,COc1ccc(NC(=O)Nc2nnc(N(C)C3CCCCC3)s2)c(OC)c1,70% (inactive)
19,Cc1ccc(OCC(=O)Nc2ccc(OCc3cc(=O)n4cccc(C)c4n3)cc2)cc1C,-5% (active)
20,COc1ccc(-n2nc(C(=O)NCc3ccc(F)cc3)c3c4ccccc4n(C)c3c2=O)cc1,88% (inactive)
21,CC(=O)c1c(C)oc2c1cc(NS(=O)(=O)c1ccc(C(C)(C)C)cc1)c1ccccc12,64% (inactive)
22,Cc1cc(C)c(NC(=O)Cn2c(=O)n(Cc3ccc(C(=O)NCc4ccco4)cc3)c(=O)c3sccc32)c(C)c1,173% (inactive)
23,CCOc1ccc(Nc2c(S(=O)(=O)c3ccc(C)cc3)cnc3cc(OC)c(OC)cc23)cc1,70% (inactive)

row,SMILES,survival
1,COc1ccc(N2CC(NC(=O)C(c3ccccc3)c3ccccc3)CC2=O)cc1OC (stereo not given),90% (inactive)
2,CCC(C)NC(=O)c1sc2nc3n(c(=O)c2c1C)CCC3 (stereo not given),93% (inactive)
3,Cc1ccc(-n2nc(C)c3c(C(=O)Nc4ccc(Br)c(C)c4)cc(C)nc32)cc1,101% (inactive)
4,Cc1cc(N2CCCCC2)nc2ccc(NC(=O)/C=C/c3ccc(OC(C)C)cc3)cc12,50% (inactive)
5,COC(=O)CN1C(=O)CSc2ccc(S(=O)(=O)Nc3ccc(Cl)cc3C)cc21,124% (inactive)
6,Cc1cc(=O)n(Cc2ccccc2)c(=O)n1Cc1ccccc1,89% (inactive)
7,O=C(NCc1nc2ccccc2[nH]1)c1c(F)cccc1F,56% (inactive)
8,CCCC(=O)Nc1ccc(-c2nc3ncccc3o2)cc1C,69% (inactive)
9,CC(C)Sc1oc(-c2cccs2)nc1S(=O)(=O)c1ccc(Cl)cc1,66% (inactive)
10,Cc1ccc(NC(=O)CSc2nc(=O)cc(N)n2-c2ccccc2)cc1,87% (inactive)
11,Cc1cccc(-c2cc3nc4c(c(N5CCCC5)n3n2)CCCC4)c1,123% (inactive)
12,CS(=O)(=O)N(Cc1ccccc1)c1ccc(C(=O)Nc2cccc(Cl)c2)cc1,36% (active)
13,COc1ccc(-c2c3c(=O)n(C)c(=O)n(C)c3c3n2-c2ccccc2NC3c2ccccc2OC)cc1 (stereo not given),74% (inactive)
14,O=C(Cc1ccc(Cl)cc1)Nc1ccc2oc(-c3ccccc3F)nc2c1,118% (inactive)
15,Cc1cccc(-c2nc(SCC(=O)Nc3ccc4c(c3)OCCO4)c(-c3ccccc3)[nH]2)c1,58% (inactive)
16,CCOC(=O)c1cc2c(ccn2-c2ccc(F)cc2)n1CC(=O)N1C(C)CCCC1C (stereo not given),103% (inactive)
17,CCCC(=O)NCCc1ccc(F)cc1,119% (inactive)
18,Cc1ccc(NCc2nc3ccccc3n2CCOc2ccccc2)cc1,3% (active)
19,CC1CCCCN1CCCNC(=O)c1[nH]c2ccccc2c1Sc1ccc(Cl)cc1 (stereo not given),1% (active)
20,CC1=C(C(=O)Nc2ccc(F)cc2)C(c2ccc(N(C)C)cc2)NC(=O)N1 (stereo not given),140% (inactive)
21,CCOC(=O)N1CCC(NC(=O)c2cnn(-c3ccc(F)cc3F)c2C2CCN(C(=O)OC(C)(C)C)CC2)CC1,71% (inactive)
22,CCOC(=O)C1CCN(C(=O)c2ccc3c(c2)sc2nc(-c4ccc(OC)cc4)cn23)CC1,78% (inactive)
23,Cc1ccc(C)c(Cn2c(-c3cccs3)nc3ccccc32)c1,-3% (active)

row,SMILES,survival
1,Cc1ccc(C(C)C)c(OCC(=O)Nc2ccc3c(c2)nc(CCNC(=O)c2ccco2)n3C)c1,54% (inactive)
2,COc1cc2nc(NCCc3ccccc3)n3nc(-c4cccnc4)nc3c2cc1OC,118% (inactive)
3,Cc1ccc2cc(CN(C(=O)c3cccc(Cl)c3)c3ccccc3)c(=O)[nH]c2c1,74% (inactive)
4,COc1ccc(OCCn2cc(C(=O)C3CCCCC3)c3ccccc32)cc1,13% (active)
5,COc1ccc(S(=O)(=O)Nc2ccc3oc4c(c3c2)C(=O)CC(C)(C)C4)cc1,159% (inactive)
6,COc1ccc(N(C(=O)c2snc(C(N)=O)c2N)C(C(=O)NCc2ccc(F)cc2)c2ccc(C)o2)c(OC)c1 (stereo not given),67% (inactive)
7,O=C(NCc1ccco1)c1ccccc1,67% (inactive)
8,O=C(NC12CC3CC(CC(C3)C1)C2)c1ccco1,72% (inactive)
9,COc1ccc(C)cc1NC(=O)CN1C(=O)COc2ccc(S(=O)(=O)N3CCC(C)CC3)cc21,69% (inactive)
10,CCCCN(C)CCNC(=O)c1ccc2c(c1)NC(=O)CN2,71% (inactive)
11,Cc1ccc(OCC(=O)Nc2nc(-c3ccc(Br)cc3)ns2)cc1,72% (inactive)
12,Cc1ccc(Cn2nnc3sc4c(c3c2=O)CCC(C)C4)cc1 (stereo not given),54% (active)
13,CC1CCc2[nH]nc(C(=O)O)c2C1 (stereo not given),93% (inactive)
14,Cc1ccccc1CN1c2ccccc2-c2nc(SCC(=O)NCCc3ccccc3)ncc2S1(=O)=O,66% (inactive)
15,O=C(CCC1N=C2c3ccccc3N=C(SCc3ccccc3F)N2C1=O)NCc1ccc(F)cc1 (stereo not given),69% (inactive)
16,CCOc1ccc(NC(=O)CCS(=O)(=O)c2ccc(Br)s2)cc1,82% (inactive)
17,C=CCc1cccc2cc(-c3nc4ccc(C)cc4[nH]3)c(=O)oc12,0% (active)
18,COc1ccc(C(=O)O)cc1Nc1nc2ccc(C)cc2n2cnnc12,117% (inactive)
19,COc1ccc(CCNC(=O)CCCn2c(=O)c3ccccc3n(Cc3ccccc3C#N)c2=O)cc1OC,87% (active)
20,Cc1cc(S(=O)(=O)N(C)Cc2ccccc2)ccc1-n1cnnn1,81% (inactive)
21,CN(C)c1ccc(C(=O)NC2CCSC2=O)cc1 (stereo not given),66% (inactive)
